Laboratory results from PubChem BioAssay.
Active and inactive are the calls of the source. Unless noted, no stated cut-off is given here; in the data, active means inhibition above about 44%; inactive means the rest.

How the values were obtained:
[1] = StAR promoter reporter inhibitors, counter-screen for LRH-1 inverse agonist project, cell-based, luminescence, high throughput (AID 651611; in the data active means inhibition above about 28%); conditions: StAR promoter luciferase reporter counterscreen, at 3.6 µM, active compounds read high
[2] = target: Nuclear receptor subfamily 5 group A member 2 (Homo sapiens) (UniProt O00482); test: NR5A2 activity suppression in reporter cells – cell-based, luminescence, confirmation (AID 651613; in the data active means inhibition above about 42%;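 further: HEK293T cells co-transfected with LRH-1 and StAR promoter luciferase reporter; 0% = vehicle wells and 100% = parental cells lacking receptor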); conditions: cell-based LRH-1 luciferase reporter, inverse agonism; at 3.6 µM; active compounds read high
Nuclear receptor subfamily 5 group A member 2 (Homo sapiens), sequence (O00482 whole entry, looked up): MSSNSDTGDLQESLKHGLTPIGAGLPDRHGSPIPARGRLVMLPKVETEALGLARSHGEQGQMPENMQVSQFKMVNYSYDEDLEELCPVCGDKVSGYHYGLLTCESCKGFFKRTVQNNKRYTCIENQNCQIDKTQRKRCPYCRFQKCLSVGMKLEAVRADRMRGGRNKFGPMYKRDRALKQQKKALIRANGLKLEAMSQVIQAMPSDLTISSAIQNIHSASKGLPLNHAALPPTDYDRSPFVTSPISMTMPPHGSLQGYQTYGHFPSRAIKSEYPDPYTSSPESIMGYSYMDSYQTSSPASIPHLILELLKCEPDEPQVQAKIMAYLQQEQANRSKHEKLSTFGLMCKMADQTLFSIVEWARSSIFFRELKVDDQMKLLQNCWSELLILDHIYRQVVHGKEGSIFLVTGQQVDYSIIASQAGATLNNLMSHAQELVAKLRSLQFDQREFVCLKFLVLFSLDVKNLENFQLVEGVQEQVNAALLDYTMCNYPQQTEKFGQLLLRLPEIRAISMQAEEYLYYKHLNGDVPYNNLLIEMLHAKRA

[3] = target: Steroidogenic factor 1 (Homo sapiens) (UniProt Q13285); test: inverse agonism at SF1 nuclear receptor – cell-based, luminescence, high throughput, counter-screen for LRH-1 inverse agonist project (AID 651614); conditions: cell-based SF1 luciferase reporter, at 3.6 µM, active compounds read high;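 further: cells cotransfected with StAR promoter reporter and SF1 expression vector; 0% = vehicle on cells with receptor and 100% = vehicle on cells lacking receptor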
Steroidogenic factor 1 (Homo sapiens), sequence (Q13285 whole entry, looked up, the tested form may be a part): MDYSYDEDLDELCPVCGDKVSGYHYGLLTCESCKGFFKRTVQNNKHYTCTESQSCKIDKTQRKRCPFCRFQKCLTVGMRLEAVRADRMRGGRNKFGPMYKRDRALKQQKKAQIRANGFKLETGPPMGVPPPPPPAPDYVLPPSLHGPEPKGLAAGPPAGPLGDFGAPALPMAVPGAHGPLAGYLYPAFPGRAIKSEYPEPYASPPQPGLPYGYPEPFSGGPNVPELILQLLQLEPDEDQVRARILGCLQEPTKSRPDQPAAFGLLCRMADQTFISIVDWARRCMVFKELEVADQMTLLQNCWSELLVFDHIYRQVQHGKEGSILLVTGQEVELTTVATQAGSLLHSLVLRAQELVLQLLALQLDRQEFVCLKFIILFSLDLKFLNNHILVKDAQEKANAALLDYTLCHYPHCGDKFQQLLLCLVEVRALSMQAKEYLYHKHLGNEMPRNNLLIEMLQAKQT

[4] = compounds suppressing VP16-driven luciferase signal – cell-based, luminescence, high throughput, counter-screen for LRH-1 inverse agonist project (AID 651615; in the data active means inhibition above about 33%); conditions: Gal4-VP16 luciferase reporter cells, at 3.6 µM, active compounds read high

Row | SMILES | inhibition [1] | inhibition [2] | inhibition [3] | inhibition [4]
1 | COc1cc(-c2cc(-c3ccc(O)cc3)nc(N)c2C#N)ccc1O | 36.1% (active) | 68.3% (active) | 53.9% (active) | -133% (inactive)
2 | COc1cccc(C(C)(O)c2nc(-c3ccc(S(C)(=O)=O)cc3)cs2)c1 (stereo unspecified) | 7.7% (inactive) | 58.2% (active) | 62.1% (active) | 24% (inactive)
3 | O=[N+]([O-])c1ccc(Sc2nnnn2-c2ccccc2)c(Cl)c1 | 5.41% (inactive) | 25.6% (inactive) | 37.7% (inactive) | -13% (inactive)
4 | Cc1ccc(N2C(=O)C(Cl)=C(N3CCN(C)CC3)C2=O)c(C)c1 | 13.1% (inactive) | 50.3% (active) | 39% (inactive) | -9.83% (inactive)
5 | Cc1ccccc1C(=O)O/N=C/c1c(N2CCOCC2)n(C)c2ccccc12 | 76.4% (active) | 84.3% (active) | 91.4% (active) | 58.8% (active)
6 | Cn1c(SCC(=O)Nc2ccc(N3CCOCC3)cc2)nnc1-c1ccccc1 | 0.41% (inactive) | 46.2% (active) | 47.5% (active) | -12.2% (inactive)
7 | CCOc1ccc(S(=O)(=O)Nc2cc(OC)ccc2OC)cc1 | 35.8% (active) | 54.4% (active) | 49.1% (active) | 22.6% (inactive)
8 | O=[N+]([O-])c1ccc(N2CCCC2)nc1N1CCCC1 | 11.1% (inactive) | 59.7% (active) | 56.1% (active) | -3.67% (inactive)
9 | O=C(c1ccco1)N1CCN(C(=O)c2ccc(COc3ccc(Cl)cc3Cl)o2)CC1 | 5.02% (inactive) | 49% (active) | 46.2% (active) | -11.1% (inactive)
10 | CCOC(=O)c1cc2sccc2n1CC(=O)Nc1ccc2c(c1)OCCO2 | 7.97% (inactive) | 55.1% (active) | 52.2% (active) | -2.96% (inactive)
11 | CC(=O)Nc1ccc(NC(=O)CSc2nnc(NC(=O)C3CC3)s2)cc1 | 1.23% (inactive) | 49.6% (active) | 48.2% (active) | -1.05% (inactive)
12 | Cc1c([N+](=O)[O-])cc(C(=O)Nc2ccc(Cc3ccncc3)cc2)cc1[N+](=O)[O-] | 7.17% (inactive) | 48.7% (active) | 45% (active) | -0.27% (inactive)
13 | CCc1ccccc1NC(=O)CSc1nnc(Cn2nnc3ccccc32)n1C | 5.04% (inactive) | 53% (active) | 48.2% (active) | -5.32% (inactive)
14 | COc1ccc(/C=N/n2c(SC)nnc2-c2ccccc2)c(OC)c1OC | 53.5% (active) | 41.2% (active) | 54.4% (active) | -31.8% (inactive)
15 | NC(=S)Nc1ccc(Oc2ccc(NC(N)=S)cc2)cc1 | 5.35% (inactive) | 31.2% (inactive) | 40% (inactive) | -6.09% (inactive)
16 | CC(=O)N1CCc2c(sc(NC(=O)c3ccc([N+](=O)[O-])o3)c2C(N)=O)C1 | 19.9% (inactive) | 65.2% (active) | 65.3% (active) | -14.1% (inactive)
17 | CCOc1ccc(CCNC(=O)COC(=O)c2c(C)nn(-c3ccccc3)c2C)cc1OCC | 3.09% (inactive) | 41.6% (active) | 28.1% (inactive) | 2.25% (inactive)
18 | NC(=O)C1CCN(C(=O)COc2ccc3c4c(c(=O)oc3c2)CCCC4)CC1 | 12.7% (inactive) | 59.3% (active) | 50.3% (active) | -6.57% (inactive)
19 | COc1cc(-c2cnc3c(NC=O)cc(-c4cccc(NC(C)=O)c4)cn23)cc(OC)c1OC | 62.9% (active) | 74.9% (active) | 71.5% (active) | -23.8% (inactive)
20 | O=C1CCc2cc(OCCCCc3nnnn3C3CCCCC3)ccc2N1 | 12.9% (inactive) | 54% (active) | 49.8% (active) | 9.24% (inactive)
21 | CCCN(CC(=O)Nc1ccc(C(N)=O)cc1)CC(=O)Nc1ccccc1C | 15.3% (inactive) | 55.4% (active) | 53.9% (active) | 6.63% (inactive)
22 | Cc1ccc(C)c(NC(=O)CSc2nc3c(oc4ccccc43)c(=O)n2-c2ccccc2)c1 | 10.6% (inactive) | 50.3% (active) | 46.7% (active) | -9.48% (inactive)
23 | CN(C)C(=O)Cn1c(SCC(=O)Nc2ccc3c(c2)OCO3)nc2ccccc21 | -0.98% (inactive) | 22.2% (inactive) | 28.2% (inactive) | -0.46% (inactive)
24 | Cc1ccc2c(c1)Oc1ccc(NC(=O)CCl)cc1C(=O)N2 | 61.7% (active) | 68.3% (active) | 75.6% (active) | 16.8% (inactive)
